{"source": "PubChem BioAssay AID602283", "about": "(Johns Hopkins Ion Channel Center, 2012)", "note": "The campaign covered roughly 1,100 compounds. About 940 (85%) were called active.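 The calls were made as follows: active = inhibition exceeding 3 SD of buffer-only control wells (cut at about 26% in these data); inactive = the rest.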 So high a share suggests a set chosen from earlier hits. The list is a sample of the results.", "data": [{"assay": "M3R calcium signalling without RGS4 expression – cell-based, HEK293 M3R, non-induced RGS4, Fluo-4 calcium, counter-screen for RGS4 activator project, primary screen (AID 602283);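 also: percent drop in integrated peak-minus-baseline over baseline Fluo4 ratio after carbachol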", "conditions": "HEK293 M3R non-induced RGS4, Fluo4 calcium flux; at 10 µM; active compounds read high; after carbachol challenge at its EC90", "values": [{"smiles": "C=CC12CN(C)[C@@H]3C4CO[C@H](C[C@H]41)[C@]1(C(=O)Nc4ccccc41)[C@@H]32", "note": "(some centres not stated)", "inhibition": "83.8% (active)"}, {"smiles": "CC(C)Oc1cccc(C(=O)C2CCCN(C3CCOCC3)C2)c1", "note": "(configuration not stated)", "inhibition": "83.8% (active)"}]}]}
